Measured values: PubChem BioAssay (NCATS)
Inconclusive results are not listed. Entries that show only a call come without a potency. The source made the active and inactive calls. Calls come from the whole dose curve; as a rule, active = well fitted curve in the direction sought with a large enough effect; inconclusive = small, poorly fitted or top-dose-only effect, or another doubt; inactive = no such curve, though single readings can be large; an effect the other way counts as inactive or inconclusive.

Experiments:
[1] = Quantitative High-Throughput drug screen in 47 multiple myeloma cell lines against the NCATS MIPE library collection: H1112_PLB cell viability assay (AID 1918967; note: nearly all actives have a fitted effect of over 30% in size; note: potency is the fitted concentration of half-maximal effect)
Method in brief: (§1)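 Primary qHTS used for cherry-picking: cells at 500/well, library compounds for 48 h (37C, 5% CO2), luminescent ATP assay.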

[2] = Quantitative High-Throughput drug screen in 47 multiple myeloma cell lines against the NCATS MIPE library collection: Karpas25_ECACC cell viability assay (AID 1918968; note: nearly all actives have a fitted effect of over 35% in size; note: potency is the fitted concentration of half-maximal effect)
Method in brief: as §1

[3] = Quantitative High-Throughput drug screen in 47 multiple myeloma cell lines against the NCATS MIPE library collection: KMS27_JCRB cell viability assay (AID 1918970); note: nearly all actives have a fitted effect of over 30% in size; note: potency is the fitted concentration of half-maximal effect
Method in brief: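 KMS27_JCRB myeloma cells, 500 per well, exposed 48 h at 37 C, 5% CO2 to MIPE 4.0 compounds. Viability from ATP by CellTiter-Glo luminescence, normalized to DMSO (100%) and medium-only (0%) wells.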

[4] = Quantitative High-Throughput drug screen in 47 multiple myeloma cell lines against the NCATS MIPE library collection: KMS12BM_JCRB cell viability assay (AID 1918971); note: nearly all actives have a fitted effect of over 35% in size; note: potency is the fitted concentration of half-maximal effect
Method in brief: (§2)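 Myeloma cell lines, 500 cells per well, exposed to MIPE 4.0 library compounds for 48 h at 37C, 5% CO2. Viability from ATP by CellTiter-Glo luminescence; normalised to DMSO (100%) and media-only (0%) wells.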

[5] = Quantitative High-Throughput drug screen in 47 multiple myeloma cell lines against the NCATS MIPE library collection: KMS20_JCRB cell viability assay (AID 1918973); note: nearly all actives have a fitted effect of over 45% in size; note: potency is the fitted concentration of half-maximal effect
Method in brief: as §1

[6] = Quantitative High-Throughput drug screen in 47 multiple myeloma cell lines against the NCATS MIPE library collection: NCIH929_DSMZ cell viability assay (AID 1918978); note: nearly all actives have a fitted effect of over 35% in size; note: potency is the fitted concentration of half-maximal effect
Method in brief: (§3)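 ATP-based luminescence (CellTiter-Glo, 5 min RT incubation) quantified surviving cells following two days' treatment with MIPE 4.0 agents at 37 °C, 5% CO2.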

[7] = Quantitative High-Throughput drug screen in 47 multiple myeloma cell lines against the NCATS MIPE library collection: MM1R_ATCC cell viability assay (AID 1918981); note: nearly all actives have a fitted effect of over 35% in size; note: potency is the fitted concentration of half-maximal effect
Method in brief: as §3

[8] = Quantitative High-Throughput drug screen in 47 multiple myeloma cell lines against the NCATS MIPE library collection: LP1_DSMZ cell viability assay (AID 1918982); note: nearly all actives have a fitted effect of over 35% in size; note: potency is the fitted concentration of half-maximal effect
Method in brief: as §3

[9] = Quantitative High-Throughput drug screen in 47 multiple myeloma cell lines against the NCATS MIPE library collection: KMS28PE_JCRB cell viability assay (AID 1918983); note: nearly all actives have a fitted effect of over 35% in size; note: potency is the fitted concentration of half-maximal effect
Method in brief: as §3

[10] = Quantitative High-Throughput drug screen in 47 multiple myeloma cell lines against the NCATS MIPE library collection: L363_DSMZ cell viability assay (AID 1918984); note: nearly all actives have a fitted effect of over 40% in size; note: potency is the fitted concentration of half-maximal effect
Method in brief: as §3

[11] = Quantitative High-Throughput drug screen in 47 multiple myeloma cell lines against the NCATS MIPE library collection: KMS34_JCRB cell viability assay (AID 1918985); note: nearly all actives have a fitted effect of over 40% in size; note: potency is the fitted concentration of half-maximal effect
Method in brief: as §3

[12] = Quantitative High-Throughput drug screen in 47 multiple myeloma cell lines against the NCATS MIPE library collection: KMS26_JCRB cell viability assay (AID 1918975); note: nearly all actives have a fitted effect of over 45% in size; note: potency is the fitted concentration of half-maximal effect
Method in brief: as §2

[13] = Quantitative High-Throughput drug screen in 47 multiple myeloma cell lines against the NCATS MIPE library collection: MM1S_ATCC cell viability assay (AID 1918980); note: nearly all actives have a fitted effect of over 45% in size; note: potency is the fitted concentration of half-maximal effect
Method in brief: as §3

[14] = Quantitative High-Throughput drug screen in 47 multiple myeloma cell lines against the NCATS MIPE library collection: OCIMY5_PLB cell viability assay (AID 1918988); note: nearly all actives have a fitted effect of over 65% in size; note: potency is the fitted concentration of half-maximal effect
Method in brief: as §3

[15] = Quantitative High-Throughput drug screen in 47 multiple myeloma cell lines against the NCATS MIPE library collection: KMS12PE_JCRB cell viability assay (AID 1918972); note: nearly all actives have a fitted effect of over 30% in size; note: potency is the fitted concentration of half-maximal effect
Method in brief: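 Inhibition of cell viability is measured here. Each line was plated at 500 cells per well, treated with MIPE 4.0 drugs, kept 48 hours at 37C, then assayed for ATP content by CellTiter-Glo luminescence.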

[16] = Quantitative High-Throughput drug screen in 47 multiple myeloma cell lines against the NCATS MIPE library collection: OCIMY1_PLB cell viability assay (AID 1918979); note: nearly all actives have a fitted effect of over 35% in size
Method in brief: as §3

[17] = Quantitative High-Throughput drug screen in 47 multiple myeloma cell lines against the NCATS MIPE library collection: OCIMY7_PLB cell viability assay (AID 1918987); note: nearly all actives have a fitted effect of over 65% in size; note: potency is the fitted concentration of half-maximal effect
Method in brief: as §3

[18] = Quantitative High-Throughput drug screen in 47 multiple myeloma cell lines against the NCATS MIPE library collection: MOLP8_DSMZ cell viability assay (AID 1918977); note: nearly all actives have a fitted effect of over 45% in size; note: potency is the fitted concentration of half-maximal effect
Method in brief: as §3

[19] = Quantitative High-Throughput drug screen in 47 multiple myeloma cell lines against the NCATS MIPE library collection: KMS21BM_JCRB cell viability assay (AID 1918974); settings: ATP luminescence, 48 h; viability: at 45.8 µM (top of the series) unless noted
Method in brief: as §1

SMILES | Potency [1] | Potency [2] | Potency [3] | Potency [4] | Potency [5] | Potency [6] | Potency [7] | Potency [8] | Potency [9] | Potency [10] | Potency [11] | Potency [12] | Potency [13] | Potency [14] | Potency [15] | Potency [16] | Potency [17] | Potency [18] | Potency [19]
Clc1ccc2c(N3CCN(CCCN4CCN(c5ccnc6cc(Cl)ccc56)CC4)CC3)ccnc2c1 | inactive | inactive | inactive | inactive | inactive | inactive | inactive | inactive | inactive | inactive | inactive | – | – | – | – | – | – | – | –
COc1cc(Nc2c(C#N)cnc3cc(OCCCN4CCN(C)CC4)c(OC)cc23)c(Cl)cc1Cl | 9.35 µM (active) | 1.05 µM (active) | – | 14.8 µM (active) | 1.32 µM (active) | 3.72 µM (active) | 18.7 µM (active) | – | 18.7 µM (active) | 1.66 µM (active) | 16.6 µM (active) | 18.7 µM (active) | 29.6 µM (active) | 18.7 µM (active) | – | – | – | – | –
O=c1c(O)c(-c2ccc(O)cc2O)oc2cc(O)cc(O)c12 | inactive | 10.5 µM (active) | – | 2.09 µM (active) | – | – | – | – | – | – | – | – | 0.833 µM (active) | – | – | – | – | – | –
CN(C)CCc1c[nH]c2ccc(Cn3cncn3)cc12 | inactive | inactive | – | inactive | – | inactive | inactive | inactive | – | – | inactive | inactive | – | – | – | – | – | – | –
Cc1nc2n(c(=O)c1CCN1CCC(c3noc4cc(F)ccc34)CC1)CCCC2 | inactive | inactive | inactive | inactive | inactive | inactive | inactive | inactive | inactive | – | inactive | – | inactive | – | inactive | – | – | – | –
Cc1cc(O)c2c(c1)C(=O)c1cc(O)cc(O)c1C2=O | inactive | 2.09 µM (active) | inactive | – | inactive | – | – | – | – | inactive | inactive | 11.8 µM (active) | – | – | inactive | inactive | – | – | –
Cc1cc(=O)oc2cc(O)ccc12 | inactive | 4.69 µM (active) | inactive | inactive | inactive | inactive | 6.62 µM (active) | inactive | inactive | inactive | – | inactive | – | inactive | inactive | inactive | – | – | –
Nc1cccc2c1CN(C1CCC(=O)NC1=O)C2=O (centres undefined) | inactive | 4.81 µM (active) | inactive | – | – | – | – | – | 0.171 µM (active) | – | inactive | 0.605 µM (active) | – | inactive | inactive | – | 0.0382 µM (active) | – | –
CCOC(=O)c1c(C)n(C)c2ccc(O)cc12 | inactive | inactive | inactive | – | inactive | inactive | inactive | inactive | inactive | inactive | 3.72 µM (active) | inactive | – | 3.72 µM (active) | inactive | – | – | inactive | –
CCN(CC)CCOc1ccc(Nc2ncc3cc(-c4c(Cl)cccc4Cl)c(=O)n(C)c3n2)cc1 | 5.9 µM (active) | 0.0209 µM (active) | 0.132 µM (active) | 2.35 µM (active) | 0.001 µM (active) | 1.87 µM (active) | 1.32 µM (active) | 1.87 µM (active) | 1.18 µM (active) | – | 0.166 µM (active) | 5.26 µM (active) | 2.35 µM (active) | 0.105 µM (active) | 0.0105 µM (active) | – | – | 0.059 µM (active) | –
CCC(C)(Oc1ccc(C2(c3ccc(OC(C)(CC)C(=O)O)cc3)CCCCC2)cc1)C(=O)O (centres undefined) | inactive | 13.2 µM (active) | inactive | – | – | inactive | inactive | inactive | – | inactive | – | – | – | inactive | inactive | inactive | – | inactive | –
c1ccc2[nH]c(-c3cscn3)nc2c1 | inactive | inactive | – | inactive | inactive | inactive | inactive | inactive | inactive | – | inactive | – | – | inactive | inactive | – | inactive | – | –
N=C(N)c1ccc2cc(OC(=O)c3ccc(N=C(N)N)cc3)ccc2c1 | inactive | 9.35 µM (active) | inactive | 23.5 µM (active) | – | inactive | inactive | inactive | – | – | 6.62 µM (active) | – | inactive | 18.7 µM (active) | inactive | – | – | – | –
CC(C)c1ccc2oc3nc(N)c(C(=O)O)cc3c(=O)c2c1 | inactive | inactive | inactive | – | – | inactive | inactive | – | inactive | – | – | – | – | – | inactive | – | – | – | –
Nc1ccc(S(N)(=O)=O)cc1 | inactive | inactive | – | inactive | – | inactive | inactive | inactive | – | – | – | inactive | inactive | inactive | – | inactive | inactive | inactive | inactive
Oc1ccc(-c2nc(-c3ccc(F)cc3)c(-c3ccncc3)[nH]2)cc1 | 8.33 µM (active) | 7.43 µM (active) | inactive | – | – | – | – | – | – | – | – | – | 16.6 µM (active) | 16.6 µM (active) | – | – | – | – | –
Cc1c(C(=O)NN2CCCCC2)nn(-c2ccc(Cl)cc2Cl)c1-c1ccc(Cl)cc1 | 23.5 µM (active) | 23.5 µM (active) | – | 23.5 µM (active) | – | – | – | – | – | – | inactive | – | – | – | 14.8 µM (active) | – | – | – | –
CCOC(=O)C1=C[C@@H](OC(CC)CC)[C@H](NC(C)=O)[C@@H](N)C1 | inactive | inactive | – | – | inactive | inactive | inactive | inactive | – | – | inactive | inactive | – | – | inactive | inactive | – | – | –
Cc1cccc(C#Cc2ccccc2)n1 | inactive | inactive | inactive | 18.7 µM (active) | – | 20.9 µM (active) | – | inactive | – | – | – | – | – | – | – | inactive | – | – | –
